In assay [1] the target is Nuclear receptor coactivator 3 (Homo sapiens) (UniProt Q9Y6Q9). The assay is described as follows: NCOA3 GAL4-fusion reporter inhibition – cell-based, luminescence, quadruplicate, confirmation (AID 588792;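 active means mean inhibition over 43.08%, the solvent-only control mean plus 3 SD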;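 further: 0% = DMSO treated cells and 100% = gossypol at 36 µM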). The conditions noted are these: HEK293 GAL4-SRC3 luciferase reporter, at 3.6 µM, stronger effect = higher value. Background: In a reporter assay the amount or activity of a reporter protein is the signal.
Sequence of Nuclear receptor coactivator 3 (Homo sapiens) (Q9Y6Q9 whole entry, looked up, the tested form may be a part): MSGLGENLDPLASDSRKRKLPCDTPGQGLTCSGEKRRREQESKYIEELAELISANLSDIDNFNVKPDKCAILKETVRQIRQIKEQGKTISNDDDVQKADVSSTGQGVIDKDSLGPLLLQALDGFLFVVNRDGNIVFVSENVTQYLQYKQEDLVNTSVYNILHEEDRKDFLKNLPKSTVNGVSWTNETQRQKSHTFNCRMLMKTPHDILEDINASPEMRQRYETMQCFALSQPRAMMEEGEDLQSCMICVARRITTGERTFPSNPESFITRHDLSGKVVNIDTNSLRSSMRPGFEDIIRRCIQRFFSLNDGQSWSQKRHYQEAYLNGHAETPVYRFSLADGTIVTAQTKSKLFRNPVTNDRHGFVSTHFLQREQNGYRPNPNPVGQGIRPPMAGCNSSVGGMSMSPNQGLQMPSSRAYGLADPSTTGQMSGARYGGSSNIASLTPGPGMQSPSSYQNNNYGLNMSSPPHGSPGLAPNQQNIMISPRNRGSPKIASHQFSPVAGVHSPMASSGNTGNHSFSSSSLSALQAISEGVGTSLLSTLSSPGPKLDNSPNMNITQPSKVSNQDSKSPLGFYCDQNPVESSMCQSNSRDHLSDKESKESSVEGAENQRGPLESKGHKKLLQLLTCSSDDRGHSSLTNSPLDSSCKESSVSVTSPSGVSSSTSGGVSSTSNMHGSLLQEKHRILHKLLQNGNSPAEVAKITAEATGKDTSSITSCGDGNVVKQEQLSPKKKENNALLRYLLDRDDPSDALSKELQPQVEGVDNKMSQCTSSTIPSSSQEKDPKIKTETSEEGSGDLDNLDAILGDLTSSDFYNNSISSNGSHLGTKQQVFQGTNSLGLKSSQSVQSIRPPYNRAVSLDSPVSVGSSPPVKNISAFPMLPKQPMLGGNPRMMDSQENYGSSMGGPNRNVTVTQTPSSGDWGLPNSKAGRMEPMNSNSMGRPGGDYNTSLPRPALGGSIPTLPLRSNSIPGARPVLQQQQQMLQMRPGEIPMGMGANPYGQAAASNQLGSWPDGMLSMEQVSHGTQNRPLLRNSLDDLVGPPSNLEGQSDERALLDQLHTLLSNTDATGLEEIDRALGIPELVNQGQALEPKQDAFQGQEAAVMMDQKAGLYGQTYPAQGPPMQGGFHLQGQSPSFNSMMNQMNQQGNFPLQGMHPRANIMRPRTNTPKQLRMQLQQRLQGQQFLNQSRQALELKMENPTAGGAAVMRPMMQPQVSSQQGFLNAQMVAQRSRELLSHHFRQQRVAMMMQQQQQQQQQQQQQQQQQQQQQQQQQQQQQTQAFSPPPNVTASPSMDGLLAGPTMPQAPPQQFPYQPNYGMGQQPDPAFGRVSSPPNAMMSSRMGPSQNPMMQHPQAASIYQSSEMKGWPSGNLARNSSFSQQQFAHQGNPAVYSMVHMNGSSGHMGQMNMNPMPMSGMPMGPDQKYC

In assay [2] the test system is transactivating tegument protein VP16 (Human herpesvirus 1), Gal4-VP16 luciferase reporter. The assay is described as follows: repression of VP16-driven luciferase reporter – cell-based, luminescence, high throughput, counter-screen for SRC3 inhibitor project (AID 588794). The conditions noted are these: mammalian cells, at 3.6 µM, stronger effect = higher value.
The target of assay [3] is Nuclear receptor coactivator 1 (Homo sapiens) (UniProt Q15788). Put plainly: NCOA1 GAL4-fusion reporter inhibition – cell-based, luminescence, quadruplicate, confirmation (AID 588820;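 active means mean inhibition above 46.68%, the untreated control wells mean plus 3 SD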;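 further: 0% = DMSO wells and 100% = gossypol 36 µM treated wells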). The note with it: HEK293 GAL4-SRC1 luciferase reporter, at 3.6 µM, stronger effect = higher value.
Sequence of Nuclear receptor coactivator 1 (Homo sapiens) (Q15788 whole entry, looked up, the tested form may be a part): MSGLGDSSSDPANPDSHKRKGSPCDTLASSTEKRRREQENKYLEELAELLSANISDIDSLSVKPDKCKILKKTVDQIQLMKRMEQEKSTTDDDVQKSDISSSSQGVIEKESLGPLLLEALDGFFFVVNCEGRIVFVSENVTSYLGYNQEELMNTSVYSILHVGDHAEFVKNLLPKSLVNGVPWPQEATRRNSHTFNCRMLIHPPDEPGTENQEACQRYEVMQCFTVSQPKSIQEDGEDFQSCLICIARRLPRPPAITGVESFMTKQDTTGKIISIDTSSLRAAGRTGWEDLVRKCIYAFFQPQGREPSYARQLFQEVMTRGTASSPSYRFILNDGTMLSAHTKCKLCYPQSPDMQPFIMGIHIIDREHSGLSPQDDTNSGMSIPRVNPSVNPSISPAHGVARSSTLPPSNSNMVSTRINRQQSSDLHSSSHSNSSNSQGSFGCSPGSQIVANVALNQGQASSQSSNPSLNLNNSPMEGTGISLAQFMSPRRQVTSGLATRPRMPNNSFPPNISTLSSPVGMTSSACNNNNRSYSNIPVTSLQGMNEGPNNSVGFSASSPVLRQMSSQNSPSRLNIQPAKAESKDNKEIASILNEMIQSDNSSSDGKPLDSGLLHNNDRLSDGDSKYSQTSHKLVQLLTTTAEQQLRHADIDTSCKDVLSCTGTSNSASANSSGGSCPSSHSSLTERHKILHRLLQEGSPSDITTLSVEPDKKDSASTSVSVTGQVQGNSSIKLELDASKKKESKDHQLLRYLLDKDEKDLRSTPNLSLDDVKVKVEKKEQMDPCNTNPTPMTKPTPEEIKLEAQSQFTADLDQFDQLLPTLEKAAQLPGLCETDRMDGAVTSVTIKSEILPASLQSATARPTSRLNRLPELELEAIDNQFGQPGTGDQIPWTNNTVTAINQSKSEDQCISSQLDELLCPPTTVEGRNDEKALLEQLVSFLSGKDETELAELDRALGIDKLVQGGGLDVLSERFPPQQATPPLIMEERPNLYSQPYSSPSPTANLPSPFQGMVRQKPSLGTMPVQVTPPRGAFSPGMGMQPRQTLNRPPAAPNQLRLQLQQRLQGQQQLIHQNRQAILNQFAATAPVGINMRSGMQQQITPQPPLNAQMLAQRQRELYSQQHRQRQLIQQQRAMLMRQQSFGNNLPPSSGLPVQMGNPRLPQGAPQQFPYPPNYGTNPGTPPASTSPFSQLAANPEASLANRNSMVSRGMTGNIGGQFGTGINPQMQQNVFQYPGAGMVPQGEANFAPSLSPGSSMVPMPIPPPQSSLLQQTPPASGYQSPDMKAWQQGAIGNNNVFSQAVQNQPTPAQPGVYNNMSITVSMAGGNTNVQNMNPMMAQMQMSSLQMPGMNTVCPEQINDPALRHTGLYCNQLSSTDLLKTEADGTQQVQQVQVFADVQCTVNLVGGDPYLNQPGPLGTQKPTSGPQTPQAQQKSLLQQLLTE
Assay [4] in a line: repression of VP16-driven luciferase reporter – cell-based, luminescence, high throughput, counter-screen for SRC1 inhibitor project (AID 588824; in the data active means inhibition above about 25%). The note with it: cell-based VP16 transactivation luciferase luminescence; at 3.6 µM; stronger effect = higher value.
The nature of assay [5]: StAR promoter reporter inhibitors, counter-screen for LRH-1 inverse agonist project, cell-based, luminescence, high throughput (AID 651611; in the data active means inhibition above about 28%). The conditions noted are these: StAR promoter luciferase reporter counterscreen, at 3.6 µM, stronger effect = higher value. On the technique in general: The purpose of a counterscreen is to sort out artefacts and off-target activity.
Assay [6] has as its target Nuclear receptor subfamily 5 group A member 2 (Homo sapiens) (UniProt O00482). Put plainly: NR5A2 activity suppression in reporter cells – cell-based, luminescence, confirmation (AID 651613; in the data active means inhibition above about 42%;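 further: HEK293T cells co-transfected with LRH-1 and StAR promoter luciferase reporter; 0% = vehicle wells and 100% = parental cells lacking receptor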). The conditions noted are these: cell-based LRH-1 luciferase reporter, inverse agonism; at 3.6 µM; stronger effect = higher value.
In assay [7] the target is Steroidogenic factor 1 (Homo sapiens) (UniProt Q13285). Put plainly: inverse agonism at SF1 nuclear receptor – cell-based, luminescence, high throughput, counter-screen for LRH-1 inverse agonist project (AID 651614; in the data active means inhibition above about 44%;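 further: cells cotransfected with StAR promoter reporter and SF1 expression vector; 0% = vehicle on cells with receptor and 100% = vehicle on cells lacking receptor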). The conditions noted are these: cell-based SF1 luciferase reporter, at 3.6 µM, stronger effect = higher value.
Sequence of Steroidogenic factor 1 (Homo sapiens) (Q13285 whole entry, looked up, the tested form may be a part): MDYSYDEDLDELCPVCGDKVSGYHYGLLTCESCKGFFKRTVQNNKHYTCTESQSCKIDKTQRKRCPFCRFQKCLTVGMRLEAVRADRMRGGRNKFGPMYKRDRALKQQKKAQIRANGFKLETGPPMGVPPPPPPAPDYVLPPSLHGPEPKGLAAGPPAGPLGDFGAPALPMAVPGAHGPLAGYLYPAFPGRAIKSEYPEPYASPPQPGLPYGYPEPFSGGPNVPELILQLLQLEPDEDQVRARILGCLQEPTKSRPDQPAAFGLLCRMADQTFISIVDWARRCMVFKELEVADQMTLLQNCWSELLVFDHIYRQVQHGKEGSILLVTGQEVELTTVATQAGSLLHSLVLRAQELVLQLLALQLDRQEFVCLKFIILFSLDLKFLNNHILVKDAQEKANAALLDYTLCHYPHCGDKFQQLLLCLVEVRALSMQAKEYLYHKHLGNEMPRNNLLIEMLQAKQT
Assay [8] is described as follows: compounds suppressing VP16-driven luciferase signal – cell-based, luminescence, high throughput, counter-screen for LRH-1 inverse agonist project (AID 651615; in the data active means inhibition above about 33%). The conditions noted are these: Gal4-VP16 luciferase reporter cells, at 3.6 µM, stronger effect = higher value.
The test system of assay [9] is transactivating tegument protein VP16 (Human herpesvirus 1). The assay is described as follows: compounds suppressing VP16-driven luciferase signal – cell-based, luminescence, single concentration, counter-screen for SRC2 inhibitor project (AID 652007; in the data active means inhibition above about 36%). The note with it: cell-based VP16 transactivation luciferase reporter, at 8.9 µM, stronger effect = higher value.
The target in assay [10] is Nuclear receptor coactivator 2 (Homo sapiens) (UniProt Q15596). The assay is described as follows: inhibition of GAL4-SRC2 driven luciferase expression – cell-based, luminescence, HEK293, triplicate, confirmation (AID 652008;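 active means mean inhibition above 46.5%, the solvent-only control mean plus 3 SD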;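 further: 0% = DMSO-treated cells and 100% = Gossypol at 36 µM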). The note with it: HEK293 GAL4-SRC2 luciferase reporter, at 8.9 µM, stronger effect = higher value.

The values that follow come from PubChem BioAssay.

The structures appear in SMILES notation. A number with no mark means an inactive call. Calls of active or inactive are those of the source. Unless noted, no stated cut-off is given here; in the data, active means inhibition above about 30%; inactive means the rest.

Sequence of Nuclear receptor subfamily 5 group A member 2 (Homo sapiens) (O00482 whole entry, looked up): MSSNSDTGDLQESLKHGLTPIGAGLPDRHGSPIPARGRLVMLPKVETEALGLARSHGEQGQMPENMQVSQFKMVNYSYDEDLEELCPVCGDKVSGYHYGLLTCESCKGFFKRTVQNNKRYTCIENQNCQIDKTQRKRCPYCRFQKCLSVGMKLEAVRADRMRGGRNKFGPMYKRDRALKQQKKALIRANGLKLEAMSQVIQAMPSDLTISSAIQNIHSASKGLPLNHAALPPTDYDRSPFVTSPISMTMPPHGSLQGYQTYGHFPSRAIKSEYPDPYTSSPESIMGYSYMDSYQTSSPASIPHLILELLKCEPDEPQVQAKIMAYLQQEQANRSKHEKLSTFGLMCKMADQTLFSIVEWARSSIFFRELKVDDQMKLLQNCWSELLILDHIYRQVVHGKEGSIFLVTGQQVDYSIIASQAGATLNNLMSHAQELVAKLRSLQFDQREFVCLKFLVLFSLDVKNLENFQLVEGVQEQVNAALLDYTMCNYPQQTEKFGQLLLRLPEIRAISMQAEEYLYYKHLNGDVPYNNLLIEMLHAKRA

Regarding `COc1cc2c(cc1O)C[C@H]1NCCc3cc4c(c-2c31)OCO4`, the inhibition (in general, the change of the read-out against control, counted positive when it falls) in assay [1] was 32.3%; in assay [2] it was 33.2% (active); in assay [3], 22.1%; in assay [4], 40.2% (active).
For `CC(C)(C)c1cc(C=C(C#N)C#N)cc(C(C)(C)C)c1O`, the inhibition in assay [1] is 64.3% (active); in [2] it was 82.4% (active); in [3] it was 0.93%; in assay [4] it was 81% (active); in assay [5] it was 80.2% (active); in [6], 102% (active). In addition, the figures for the inhibition in assay [7] and in [8] were 91.4% (active) and 88.2% (active), respectively.
Regarding `Cc1ccc(C[n+]2c(-c3ccc(C)cc3)cc(-c3ccc(C)cc3)cc2-c2ccc(C)cc2)cc1`, the inhibition is 91.3% (active) in assay [1], 87.9% (active) in assay [2], 44.1% in [3] and 84.7% (active) in assay [4].
For the compound `O=c1[nH]c2ccccc2n1C1CCN(C(c2cccc3ccccc23)c2nnnn2-c2ccc3c(c2)OCCO3)CC1` (centres undefined), the inhibition in [1] was 33.8%; in assay [2] it was 12.5%; in [3] it was -29.6%; in [4], 10.9%; in [5], 57.5% (active); in assay [6], 27.6%. In addition, the inhibition in assay [7] is 44% (active); in assay [8], 27.7%.
With `COc1ccc(-[n+]2c(-c3ccccc3)cc(-c3ccc(C)cc3)cc2-c2ccccc2)cc1`, the inhibition is 85.5% (active) in assay [1]; 87.3% (active) in assay [2]; 71.9% (active) in assay [3]; 88.3% (active) in assay [4]; 82.7% (active) in assay [5]; 111% (active) in assay [6]. The inhibition in assay [7] is 96.9% (active); in assay [8], 98.2% (active).
Take `CC[n+]1c(/C=C/N(C)c2ccccc2)sc2ccc(Cl)cc21`: the inhibition is 28.9% in assay [1]; 46.1% (active) in assay [2]; 30.4% in [3]; 48.8% (active) in [4]; 23.7% in assay [5]; 83.7% (active) in [6]. For the same compound, the inhibition in assay [7] was 73.4% (active); in assay [8] it was 75% (active).
Take `O=C1NC2C(=CC(O)C(O)C2O)c2cc3c(c(O)c21)OCO3` (centres undefined): the inhibition in assay [1] was 97.4% (active); in assay [2], 96.1% (active); in assay [3] it was 94.7% (active); in assay [4], 94.7% (active); in assay [5] it was 95.7% (active); in assay [6] it was 109% (active). Moreover, the inhibition was 98% (active) in [7], 96% (active) in assay [8], 79.3% (active) in assay [9] and 75.6% (active) in assay [10].
Consider `O=c1[nH]c2ccccc2n1C1CCN(C(c2cccc3ccccc23)c2nnnn2Cc2ccccc2)CC1` (centres undefined), for which the inhibition in [1] is 13.1%; in assay [2] it was 8.16%; in assay [3], -24.4%; in assay [4], -4.89%; in assay [5] it was 53.6% (active); in assay [6], 18.9%. Besides, the inhibition was 28.4% in assay [7] and 9.13% in assay [8].
In the case of `CC(C)c1oc(=O)cc2c1[C@@H](O)[C@H]1OC(=O)[C@@]3(C)CC[C@@H](O)[C@@]2(C)C13` (some centres undefined), the inhibition is 40.9% in assay [1]; 7.55% in assay [2]; -2.23% in assay [3]; 10% in [4]; 71.4% (active) in [5]; 86.2% (active) in [6]. For the same compound, the inhibition is 72.3% (active) in assay [7] and 53.6% (active) in assay [8].
In the case of `COc1ccc(-n2nnnc2C(CCc2ccccc2)N2CCC(n3c(=O)[nH]c4ccccc43)CC2)cc1` (centres undefined), the inhibition is 25.2% in assay [1]; 8.54% in assay [2]; 2.43% in assay [3]; 9.95% in assay [4]; 48.7% (active) in assay [5]; 28.1% in assay [6]. Further, the inhibition in [7] is 30.3%; in [8], 33.6% (active).
For the compound `Clc1ccc(C[n+]2c(-c3ccccc3)cc(-c3ccccc3)cc2-c2ccccc2)cc1`, the inhibition was 83.5% (active) in [1]; 66% (active) in assay [2]; 53.1% (active) in [3]; 73.6% (active) in [4]; 70.8% (active) in [5]; 110% (active) in assay [6]. Also, the figures for the inhibition in assay [7] and in [8] were 89.8% (active) and 94% (active), respectively.
On to `COc1ccc(-n2nnnc2C(c2cc3ccccc3o2)N2CCC(n3c(=O)[nH]c4ccccc43)CC2)cc1` (centres undefined), for which the inhibition in assay [1] is -5.69%; in assay [2] it was 5.58%; in [3] it was 0.21%; in [4], 6.66%; in [5] it was 39.6% (active); in [6] it was 36.4%. Besides, the inhibition in [7] is 45.7% (active); in [8], 35.3% (active); in assay [9], 49.7% (active); in assay [10], 22.9%.
On to `CC[C@@H](O)C[C@H]1CCC[C@@]2(C[C@@H]3OC(=O)/C=C/[C@@](C)(O)[C@@H](O)[C@H](C)[C@@H](O)[C@H](OC4CCC(N(C)C)C(C)O4)[C@@H](O)[C@](C)(O)CCCCC/C=C/[C@@H]4CC(C)(C)O[C@@]4(O)C[C@H](O2)[C@H]3C)O1` (some centres undefined), for which the inhibition in assay [1] is 76.5% (active); in assay [2], 85.9% (active); in assay [3], 62.5% (active); in assay [4], 85% (active); in [5], 79.8% (active); in assay [6] it was 105% (active). For the same compound, the inhibition in assay [7] is 94% (active); in assay [8], 87.9% (active).
Consider `C[C@H]1[C@@H](OS(=O)(=O)O)C[C@@H]2C[C@H]([C@@H](O)c3cc(=O)[nH]c(=O)[nH]3)NC3=NC[C@H]1N32`, for which the inhibition in [1] is 88.3% (active); in assay [2] it was 71% (active); in assay [3], 58% (active); in [4] it was 70.5% (active); in assay [5], 92.3% (active); in [6] it was 107% (active). Moreover, the inhibition in assay [7] was 95.2% (active); in assay [8] it was 76.8% (active).
Consider `C[C@]12CC[C@H](O)C[C@H]1CC[C@@H]1[C@@H]2C[C@@H](O)[C@]2(C)[C@@H](C3=CC(=O)OC3)CC[C@]12O`, for which the inhibition is 88.8% (active) in assay [1]; 65.8% (active) in assay [2]; 13.8% in assay [3]; 65.4% (active) in assay [4]; 94.8% (active) in [5]; 107% (active) in assay [6]. Besides, the inhibition in assay [7] is 96% (active); in assay [8] it was 77.7% (active).
Take `C=CCn1c(O)c(C(C)=NCc2cc(OC)cc(OC)c2)c(=O)[nH]c1=O`: the inhibition in assay [1] is 49.6% (active); in assay [2], 28.2%; in assay [3] it was 43%; in assay [4], 24.5%; in assay [5], 42.4% (active); in assay [6], 66.4% (active). The inhibition in assay [7] was 57.7% (active); in assay [8] it was 43.6% (active).
